Test results reported in PubChem BioAssay (NCATS).
Records with an inconclusive call do not appear. Active and inactive are the calls of the source. Calls follow the shape of the dose curve; as a rule, active = well fitted cell-killing curve with a large enough effect; inconclusive = small, poorly fitted or top-dose-only effect; inactive = flat fitted curve, though single readings scatter.

Test: qHTS of pediatric cancer cell lines to identify multiple opportunities for drug repurposing: Primary screen for control Hh wild type fibroblast cells (AID 1347106);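 also: a drop in luminescence marks cytotoxicity and a rise apparent proliferation; nearly all actives have a fitted effect of over 55% in size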
Conditions: Hh wild-type fibroblast viability, CellTiter-Glo luminescence, 48 h; series mostly up to 46 µM
Source text: Drug repurposing or repositioning has been offered as a strategy for drug development in oncology programs. This approach has special potential for childhood cancers and other rare or orphan diseases, where the expected return on new drug development has been a disincentive to pharmaceuticals.
In this project we exploit the poly-pharmacology of drugs to discover new indications via phenotypic screening of a panel of 19 well-characterized cell lines derived from solid tumors seen in children and adolescents. The goal is to identify approved drugs with previously unrecognized anticancer properties that has the potential to reveal new mechanisms and biological processes involved in carcinogenesis or drug resistance. We employed a titration-based paradigm (quantitative high-throughput screening or qHTS), where all compounds were tested at multiple concentrations for their effect on cell viability. Concentration-response curves (CRCs) were derived directly from the primary screen, and both potency and efficacy values were used to identify compounds with robust bioactivity profiles. We screened the NIH Chemical Genomics Center (NCGC) Pharmaceutical Collection (NPC) and Mechanism Interrogation Plate (MIPE) small molecule collections of approved and investigational compounds against these cell lines; and measured metabolically active cells after 48 hours of compound treatment as a proxy for cell viability.
Assay Submitter: Nathalia J. Martinez, National Center for Advancing Translational Sciences, National Institutes of Health, Rockville, MD, USA; email: natalia.martinez@nih.gov
[1] Shen, M et al. Quantitative high-throughput phenotypic screening of pediatric cancer cell lines identifies multiple opportunities for drug repurposing. Oncotarget 2017 Dec 19;9(4):4758-4772. PMID 29435139.
The cells were obtained from University of North Carolina (UNC), Pediatric Preclinical Testing Program (PPT), and Coriell Institute (CI).
qHTS cell viability assay:
Cells were assayed in growth media at a density of 500-1,000 cells/well. Five microliters of cells were dispensed into 1,536-well, white, solid-bottom, TC-treated plates (Greiner Bio One) using a multidrop dispenser and incubated at 37 degrees C, 5% CO2, under a humidified atmosphere for 5 hours. Twenty-three nanoliters of compounds and controls (neutral control DMSO or positive control bortezomib at final concentration of 2.3 µM) were subsequently transferred by Kalypsys pintool. For primary screens, the MIPE collection was tested at 11-point dilutions (final concentrations range from 0.78 nM to 46 µM) and the NPC collection at 8-point dilutions (final concentrations range from 0.59 nM to 46 µM). Compounds tested in follow-up screens were assayed at 11-point dilutions. Cells were incubated for 48 hours, followed by addition of 3 µL of CellTiter-Glo (Promega). After a 15 min incubation at room temperature, samples were analyzed for luminescence intensity using a ViewLux High-throughput CCD imager equipped with clear filters.

Row | SMILES | outcome
1 | CCCCNc1c(C(=O)OCC)c(C)nc2c1cnn2CC | inactive
2 | COC(=O)C1=C(C)NC(C)=C(C(=O)OC(C)(C)CN(C)CCC(c2ccccc2)c2ccccc2)C1c1cccc([N+](=O)[O-])c1 (stereo not given) | inactive
3 | NC(=O)c1ncn([C@@H]2O[C@H](CO)[C@@H](O)[C@H]2O)c1O | inactive
4 | C(=C\c1ccccc1)/CN1CCN(C(c2ccccc2)c2ccccc2)CC1 | inactive
5 | COCCc1ccc(OCC(O)CNC(C)C)cc1 (stereo not given) | inactive
6 | CN1C[C@H](C(=O)N[C@]2(C)O[C@@]3(O)[C@@H]4CCCN4C(=O)[C@H](Cc4ccccc4)N3C2=O)C[C@@H]2c3cccc4[nH]cc(c34)C[C@H]21 | inactive
7 | CC(C)NCC(O)c1cc(O)cc(O)c1 (stereo not given) | inactive
8 | CN(C)CC[C@@H](c1ccc(Br)cc1)c1ccccn1 | inactive
9 | CCN(Cc1ccncc1)C(=O)C(CO)c1ccccc1 (stereo not given) | inactive
10 | O=C(CCNNC(=O)c1ccncc1)NCc1ccccc1 | inactive
11 | Cc1nnc(SCC2=C(C(=O)O)N3C(=O)[C@@H](NC(=O)Cn4cnnn4)[C@H]3SC2)s1 | inactive
12 | COc1ccc(CN(CCN(C)C)c2ccccn2)cc1 | inactive
13 | CC(=O)OCC1=C(C(=O)O)N2C(=O)[C@@H](NC(=O)Cc3cccs3)[C@H]2SC1 | inactive
14 | Cc1nc2sccn2c(=O)c1CCN1CCC(=C(c2ccc(F)cc2)c2ccc(F)cc2)CC1 | inactive
15 | CCN(CC)CCNC(=O)c1ccc(NC(C)=O)cc1 | inactive
16 | C[N+](C)(C)CCOC(N)=O | inactive
17 | Cc1ccc(Cl)c(Nc2ccccc2C(=O)O)c1Cl | inactive
18 | OCCN1CCN(CC/C=C2/c3ccccc3Sc3ccc(C(F)(F)F)cc32)CC1 | inactive
19 | CCCCOCCOCCOCc1cc2c(cc1CCC)OCO2 | inactive
20 | CN1CCN(C2=Nc3ccccc3Oc3ccc(Cl)cc32)CC1 | inactive

Row | SMILES | outcome
21 | O=C(O)CN(CCN(CC(=O)O)CC(=O)O)CCN(CC(=O)O)CC(=O)O | inactive
22 | CN(C)C(=O)Oc1cccc([N+](C)(C)C)c1 | inactive
23 | CC[N+](C)(C)c1cccc(O)c1 | inactive
24 | CCN(CC)CC(=O)Nc1c(C)cccc1C | inactive
25 | CCN1CCc2nc(N)oc2CC1 | inactive
26 | c1cc(CN2CCCCC2)cc(OCCCNc2nc3ccccc3s2)c1 | inactive
27 | CC(C)[N+](C)(CCOC(=O)C1c2ccccc2Oc2ccccc21)C(C)C | inactive
28 | CCCCCCCC/C=C\CCCCCCCC(=O)NCc1ccc(O)c(OC)c1 | inactive
29 | C[C@]12CCC(=O)C=C1CC[C@@H]1[C@@H]2C(=O)C[C@@]2(C)[C@H]1CC[C@]2(O)C(=O)CO | inactive
30 | NC/C=C/C(=O)O | inactive
31 | CCCOc1ccccc1-c1nc2n[nH]nc2c(=O)[nH]1 | inactive
32 | CO[C@@]1(NC(=O)CSCC#N)C(=O)N2C(C(=O)O)=C(CSc3nnnn3C)CS[C@@H]21 | inactive
33 | CCN1CCC[C@H]1CNC(=O)c1c(O)c(Cl)cc(Cl)c1OC | inactive
34 | CN(C)CCCN1c2ccccc2Sc2ccccc21 | inactive
35 | Cc1nc2c([nH]1)c(=O)n(C)c(=O)n2Cc1ccco1 | inactive
36 | C=CCc1ccccc1OCC(O)CNC(C)C (stereo not given) | inactive
37 | Nc1nc(N)c2nc(-c3ccccc3)c(N)nc2n1 | inactive
38 | COc1ccc2c(c1OC)C(=O)O[C@@H]2[C@H]1c2c(cc3c(c2OC)OCO3)CCN1C | inactive
39 | CC(=O)OC(C)C[N+](C)(C)C (stereo not given) | inactive
40 | CC(C)(Oc1ccc(CCNC(=O)c2ccc(Cl)cc2)cc1)C(=O)O | inactive
